Screens (PubChem BioAssay)
tim23-1 inh – tim23-1 yeast growth inhibition. S. cerevisiae tim23-1 growth, BacTiter-Glo luminescence, 24 h. inhibition, % at 20 µM. 330,000 tested, 1.3% active;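 active = growth inhibition of the mutant yeast at or above 50%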;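 also: temperature-sensitive mutant grown at 25 °C; plate controls were DMSO-treated mutant yeast for no effect and medium wells lacking yeast for full effect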
Mdm2-MdmX inh – inhibitors of human Mdm2/MdmX interaction; inhibition, % at 8 µM; O15151+Q00987; SaOS-2 split-luciferase Mdm2/MdmX complementation, luminescence; 330,000 tested, 3% active;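 active = inhibition of at least 50% at 8 µM in the primary screen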
Target sequence (O15151 whole entry, looked up): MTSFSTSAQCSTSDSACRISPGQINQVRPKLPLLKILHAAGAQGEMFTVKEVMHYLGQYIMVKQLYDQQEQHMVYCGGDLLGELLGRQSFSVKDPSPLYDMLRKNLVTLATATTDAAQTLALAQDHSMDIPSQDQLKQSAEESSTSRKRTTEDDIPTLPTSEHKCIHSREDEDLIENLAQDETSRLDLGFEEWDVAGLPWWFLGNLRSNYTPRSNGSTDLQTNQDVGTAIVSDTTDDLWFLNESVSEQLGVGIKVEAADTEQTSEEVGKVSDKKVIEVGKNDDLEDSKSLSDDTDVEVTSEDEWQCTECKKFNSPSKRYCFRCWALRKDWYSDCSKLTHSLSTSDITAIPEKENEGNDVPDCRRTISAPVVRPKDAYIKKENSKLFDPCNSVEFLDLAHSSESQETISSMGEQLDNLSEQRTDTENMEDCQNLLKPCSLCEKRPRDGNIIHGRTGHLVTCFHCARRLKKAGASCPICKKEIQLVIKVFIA
Target sequence (Q00987 whole entry, looked up): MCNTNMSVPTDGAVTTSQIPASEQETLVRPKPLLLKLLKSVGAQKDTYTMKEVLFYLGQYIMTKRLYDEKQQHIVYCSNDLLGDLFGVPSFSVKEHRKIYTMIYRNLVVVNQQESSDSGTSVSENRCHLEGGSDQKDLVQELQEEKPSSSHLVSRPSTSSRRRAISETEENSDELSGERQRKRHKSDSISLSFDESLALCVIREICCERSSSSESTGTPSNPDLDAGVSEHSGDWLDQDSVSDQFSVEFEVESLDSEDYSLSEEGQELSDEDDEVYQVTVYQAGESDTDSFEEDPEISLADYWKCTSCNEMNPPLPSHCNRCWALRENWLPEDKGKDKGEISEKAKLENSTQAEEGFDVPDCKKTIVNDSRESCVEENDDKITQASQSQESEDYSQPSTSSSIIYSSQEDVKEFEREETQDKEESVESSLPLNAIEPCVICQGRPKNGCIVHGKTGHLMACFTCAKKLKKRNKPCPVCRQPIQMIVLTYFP
tim10-1 inh – tim10-1 yeast growth inhibition; AID 463190; S. cerevisiae tim10-1 ts strain growth, BacTiter-Glo, 24 h; inhibition, % at 20 µM; 330,000 tested, 2.2% active;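 active = inhibition of at least 40%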;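 also: mutant grown at 25 °C; 0% = DMSO wells with yeast and 100% = wells holding no yeast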
MPTP block – permeability transition pore inhibition; AID 602449; isolated mouse mitochondria, Ca2+ swelling absorbance, 30 min; 360,000 tested, 1.4% active; inhibition, % at 10 µM;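 active = inhibition of 50% or more, scaled per plate between neutral and stimulator controls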;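 also: 0% = DMSO wells given calcium and 100% = 1 mM EGTA wells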
TIM10 inh – growth inhibitors of TIM10 yeast strain. S. cerevisiae TIM10 strain growth, BacTiter-Glo luminescence, 24 h. inhibition, % at 10 µM. 330,000 tested, 1.4% active. AID 463195;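 active = inhibition of 40% or more at the single tested concentration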;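 also: wild-type TIM10 isogenic control strain grown at permissive 25 °C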
Mdm2-MdmX conf – confirmation of human Mdm2/MdmX interaction inhibitors | shares compounds with Mdm2-MdmX inh | Mdm2-MdmX binding, luminescent assay | inhibition, % at 8 µM | 10,000 tested, 55% active; in the data active = inhibition above about 40%
FLuc counter – inhibits full-length luciferase, flagging false Mdm2/MdmX hits | shares compounds with Mdm2-MdmX inh | SaOS-2 full-length luciferase counterscreen, luminescence | inhibition, % at 8 µM | 6,200 tested, 77% active | AID 504607;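 active = mean inhibition at 8 µM reaching about 37%, which flags the compound as non-specific, limit read from the data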;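 also: p53-null SaOS-2 cells with luciferase driven by a doxycycline-inducible promoter; compound on cells about two nights before reading with doxycycline added after day one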
The depositor's hits bear a star; nt = no result shown. Compounds with a hit are over-represented: about 6.3% of the library has one in this group of screens.

SMILES	tim23-1 inh	Mdm2-MdmX inh	tim10-1 inh	MPTP block	TIM10 inh	Mdm2-MdmX conf	FLuc counter
CC1=CC(Cc2ccccc2)N(C)C(C(N)=O)C1 (centres undefined)	nt	nt	nt	-1	nt	nt	nt
COc1ccc2c(c1)c1nc3ccccc3nc1n2CC(=O)OC(C)C	4	58*	18	2	-5	16	nt
Cc1c(C(=O)OCc2ccccc2)[nH]c2c1C(=O)CC(c1ccco1)C2 (centres undefined)	12	67*	13	1	14	63*	81*
CC(=O)OC[C@@H]1CN(Cc2ccccc2)C[C@H](n2cnc3c(NC4CCC4)ncnc32)O1	nt	nt	nt	0	nt	nt	nt
Cc1cc(C(=O)N/N=C/c2cc(Br)ccc2OC(=O)c2ccccc2Cl)n[nH]1	-13	57*	9	0	8	46*	53*
CCC(c1nnnn1-c1ccc2c(c1)OCCO2)N1CCN(Cc2c(F)cccc2Cl)CC1 (centres undefined)	nt	nt	nt	0	nt	nt	nt
O=C(O)CCCN1C(=O)/C(=C/c2ccc(-c3nc4ccccc4s3)o2)SC1=S	14	-10	22	30	14	nt	nt
Cc1nn(-c2ccccc2)c(C)c1C(=O)OCC(=O)Nc1ccccc1Cl	nt	nt	nt	-1	nt	nt	nt
CC(=O)c1c(C(C)=O)c(C)n(NC(=O)c2ccccc2O)c1C	6	2	4	-1	-8	nt	nt
CCOc1cc(CNc2ccc3c(c2)OCCO3)cc(Br)c1OCC	13	73*	6	2	5	70*	62*
CC(C)c1ccc(NC(=O)C2Cc3c(-c4cccc(F)c4)ccnc3O2)cc1 (centres undefined)	nt	nt	nt	1	nt	nt	nt
Oc1ccccc1C(Nc1nccs1)c1ccc2cccnc2c1O (centres undefined)	38	64*	4	3	-4	78*	48*
COc1ccc(NS(=O)(=O)c2cc(NC(=O)c3ccc(=O)[nH]c3)ccc2N2CCCC2)cc1	6	82*	8	1	-1	73*	43*
COC(=O)C[C@H]1CC[C@@H]2[C@H](COC[C@H](O)CN2S(=O)(=O)c2ccccc2OC)O1	nt	nt	nt	-2	nt	nt	nt
CC(C)CN(C(=O)COC(=O)CCSc1ccc(Cl)cc1)c1c(N)n(Cc2ccccc2)c(=O)[nH]c1=O	nt	nt	nt	1	nt	nt	nt
c1ccc(Cn2cnc3ccccc32)cc1	-8	-54	0	-1	-10	nt	nt
S=C1NC2=C(CCCC2=C2SCCS2)C(c2ccccc2)N1 (centres undefined)	25	65*	14	-2	19	23	nt
Cc1ccc(-c2nn3c(C)nnc3s2)cc1NCc1c(F)cccc1Cl	8	81*	8	7	-3	66*	57*
CCC(CC)C(=O)Nc1cccc(C(=O)Nc2ccc(S(N)(=O)=O)cc2)c1	-3	-25	0	-2	2	nt	nt
CC(C)c1ccccc1NC(=O)COC(=O)c1c2c(nc3ccccc13)CCN(Cc1ccccc1)C2	25	53*	34	9	24	33	nt
COc1ccc(NS(=O)(=O)c2cc(NC(=O)c3ccc(Cl)cc3)ccc2N2CCOCC2)cc1	4	82*	18	1	-1	67*	27
O=C(c1ccc2c(c1)CCC2)N1CCN(Cc2c(F)cccc2Cl)CC1	nt	nt	nt	0	nt	nt	nt
O=C(NC(NC(=S)Nc1ccccc1C(=O)O)C(Cl)(Cl)Cl)c1cccc([N+](=O)[O-])c1 (centres undefined)	16	-24	14	6	5	nt	nt
CC(=O)OCCNc1cc(Sc2nc3ccccc3[nH]2)c2nonc2c1[N+](=O)[O-]	nt	nt	nt	0	nt	nt	nt
COc1cc(C(=O)N/N=C(\C)c2ccccn2)cc(OC)c1OC	5	77*	-5	-2	-5	25	nt
CC1(C(=O)N2CCCCC2)CCN1C(=O)c1ccccc1CCc1ccccc1 (centres undefined)	nt	nt	nt	2	nt	nt	nt
Oc1nc(Nc2ccc(F)cc2)sc1/C=C1\C=Nc2ccccc21	8	-9	3	40	3	nt	nt
COc1ccc(-c2cc(C(=O)Nc3ccccc3O)c3ccccc3n2)cc1OC	18	52*	30	-2	17	52*	107*
